Calls of active or inactive are those of the source. Calls follow the shape of the full dose curve.
test: Cell Proliferation Assay Versus the ED40515 IL2 Independent ATL cell lines (AID 1053194); conditions: ED40515 IL2-independent ATL cells
Source text: Adult T-cell leukemia (ATL) develops in individuals infected with human T-cell lymphotropic virus-1 (HTLV-1). Clinically, ATL is subclassified into four subtypes: smoldering, chronic, lymphomatous, and acute. Two autocrine loops (IL-2/IL-2Ralpha and IL-15/IL-15Ralpha) and one paracrine stimulation loop that involves IL-9 expression by ATL cells and IL-9Ralpha expression on monocytes are required to maintain viability and proliferation in the smoldering and chronic forms of the disease. These assays examined the differential response profiles for the MIPE library of approved and investigational drugs versus an IL2 dependent and independent matched ATL cell line, with the current submission examining the differential response profiles for drugs on an IL2 independent matched ATL cell line
Plate log growing ED40515 -IL2 cells: 1000cells/ well in 5uL phenol red free RPMI +5% FBS +1x p/s, Glutamine using 1536 well white griener tissue culture plates and multidrop cassette acoustic dispensing Columns 1 and 3 DMSO Columns 2 and 4, 9.2 uM Bortezomib Incubate 48 hours for celltiter glo 37C with 5%CO2 and 95% humidity with low evaporation lids Dispense 3 uL per well of cell titer glo with multidrop Incubate for 15 minutes at RT Read on VL/2 using Luminesence Wheel (Filter A)

Compound | Potency
C[C@]12CCC(=O)C(O)=C1CC[C@@H]1[C@@H]2CC[C@]2(C)C(=O)CC[C@@H]12 | 26.4 µM (active)
Cc1sc2c(c1C)C(c1ccc(Cl)cc1)=N[C@@H](CC(=O)OC(C)(C)C)c1nnc(C)n1-2 | 0.0833 µM (active)
Cc1cc(SCc2sc(-c3ccc(C(F)(F)F)c(F)c3)nc2C)ccc1OCC(=O)O | 26.4 µM (active)
CO[C@@H](C(=O)N1Cc2[nH]nc(NC(=O)c3ccc(N4CCN(C)CC4)cc3)c2C1)c1ccccc1 | 7.43 µM (active)
COC1(CS(=O)c2ccccc2)CCN(CCc2c[nH]c3ccc(F)cc23)CC1 (stereo not drawn) | 23.5 µM (active)
CN(C)CCN(C)CCc1ccc(Cl)c(Cl)c1 | 16.6 µM (active)
COC[C@H]1OC(=O)c2coc3c2[C@@]1(C)C1=C(C3=O)C2CCC(=O)[C@@]2(C)C[C@H]1OC(C)=O (stereo partly drawn) | 14.8 µM (active)
CC(O)(CS(=O)(=O)c1ccc(F)cc1)C(=O)Nc1ccc(C#N)c(C(F)(F)F)c1 (stereo not drawn) | 18.7 µM (active)
CS(=O)c1ccc(-c2nc(-c3ccc(F)cc3)c(-c3ccncc3)[nH]2)cc1 (stereo not drawn) | 29.6 µM (active)
Cn1cc(C2=C(c3cn(C4CCN(Cc5ccccn5)CC4)c4ccccc34)C(=O)NC2=O)c2ccccc21 | 13.2 µM (active)
Cn1c(CCCC(=O)O)nc2cc(N(CCCl)CCCl)ccc21 | 18.7 µM (active)
CNC(=O)N1N=C(c2ccc(N)cc2)c2cc3c(cc2CC1C)OCO3 (stereo not drawn) | 2.96 µM (active)
O=C(O)C(=O)c1cn(Cc2ccccc2)c2ccc(-c3ccc(OC(F)(F)F)cc3)cc12 | 20.9 µM (active)

From PubChem BioAssay (NCATS)
